In PubChem BioAssay (NCI):
The panel holds about 83,000 compounds, 20% with a hit somewhere; the sample as a whole holds those more often.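 Growth was measured after 48 h exposure to one concentration of compound in 96-well plates. Values under 10 count as active.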 Calls of active or inactive are those of the source.

Columns and labels:
Assay in all cases: NCI-60 one-dose screen, 48 h (100 = growth as untreated, 0 = no growth, -100 = all killed)
Conditions in all cases: 10 µM unless noted
SR leukemia = system: SR leukemia
RPMI-8226 leukemia = system: RPMI-8226 leukemia
OVCAR-8 ovarian = system: OVCAR-8 ovarian
OVCAR-5 ovarian = system: OVCAR-5 ovarian
OVCAR-4 ovarian = system: OVCAR-4 ovarian
SK-OV-3 ovarian = system: SK-OV-3 ovarian
IGROV1 ovarian = system: IGROV1 ovarian
OVCAR-3 ovarian = system: OVCAR-3 ovarian
HS 578T breast = system: HS 578T breast
NCI/ADR-RES ovarian = system: NCI/ADR-RES ovarian
T-47D breast = system: T-47D breast
BT-549 breast = system: BT-549 breast
MDA-MB-435 melanoma = system: MDA-MB-435 melanoma
SW-620 colon = system: SW-620 colon
MCF7 breast = system: MCF7 breast
HCT-116 colon = system: HCT-116 colon
HCC-2998 colon = system: HCC-2998 colon
KM12 colon = system: KM12 colon

Measured: growth

Cc1ccc(Nc2cccc3ccccc23)cc1
inactive: SR leukemia 62.1% | RPMI-8226 leukemia 76.5% | OVCAR-8 ovarian 96.2% | OVCAR-5 ovarian 93.2% | OVCAR-4 ovarian 78.9% | SK-OV-3 ovarian 101% | IGROV1 ovarian 73.2% | OVCAR-3 ovarian 89.1% | HS 578T breast 83.4% | NCI/ADR-RES ovarian 78.1% | T-47D breast 65.1% | BT-549 breast 103% | MDA-MB-435 melanoma 29.7% | SW-620 colon 77.7% | MCF7 breast 38.4% | HCT-116 colon 80.7% | HCC-2998 colon 88.1%

COc1ccc(C(=O)OC2C(OC3C(O)COC(O[C@H]4C[C@H]5[C@@H]6CC=C7C[C@@H](O)CC[C@]7(C)[C@H]6CC[C@]5(C)[C@H]4[C@H](C)C(=O)CCC(C)C)C3OC(=O)C(C)C)OCC(O)C2O)cc1 (stereo not given in full)
inactive: OVCAR-8 ovarian 36.3% | OVCAR-5 ovarian 42% | OVCAR-4 ovarian 60.9% | IGROV1 ovarian 37.2% | OVCAR-3 ovarian 60.5% | NCI/ADR-RES ovarian 75% | BT-549 breast 14.6% | HCT-116 colon 10.3% | HCC-2998 colon 59% | KM12 colon 36.3%
active: SR leukemia 5.59% | RPMI-8226 leukemia -27.4% | SK-OV-3 ovarian -21.1% | HS 578T breast -2.09% | T-47D breast -1.53% | MDA-MB-435 melanoma -1.62% | SW-620 colon -19.5% | MCF7 breast 3.21%

CC(C)CCSc1nc(Nc2ccccc2)c(C#N)c(-c2ccc(F)cc2)n1
active: OVCAR-4 ovarian -18%
inactive: SR leukemia 37.4% | RPMI-8226 leukemia 50% | OVCAR-8 ovarian 42.2% | OVCAR-5 ovarian 83.8% | SK-OV-3 ovarian 67.2% | IGROV1 ovarian 33.5% | OVCAR-3 ovarian 28.8% | HS 578T breast 49.5% | NCI/ADR-RES ovarian 56.8% | T-47D breast 46.5% | BT-549 breast 79% | MDA-MB-435 melanoma 82.5% | SW-620 colon 46.5% | MCF7 breast 65.2% | HCT-116 colon 24% | HCC-2998 colon 83.1% | KM12 colon 84.8%

COc1ccc(CNc2c3ccccc3nc3ccccc23)cc1F
active: SR leukemia 4.85% | RPMI-8226 leukemia -5.78% | MDA-MB-435 melanoma 7.6% | MCF7 breast 2.34% | HCC-2998 colon 5.83%
inactive: OVCAR-8 ovarian 29.4% | OVCAR-5 ovarian 36.9% | OVCAR-4 ovarian 26.1% | SK-OV-3 ovarian 48.1% | IGROV1 ovarian 15.8% | OVCAR-3 ovarian 52.2% | HS 578T breast 45.5% | NCI/ADR-RES ovarian 20.8% | T-47D breast 35% | BT-549 breast 49.5% | SW-620 colon 16.6% | HCT-116 colon 12.3% | KM12 colon 32.8%

CCn1c(Cc2ccccc2Nc2c(Cl)cccc2Cl)nnc1SCC(=O)Nc1ccccc1C(F)(F)F
inactive: SR leukemia 79.8% | RPMI-8226 leukemia 76.4% | OVCAR-8 ovarian 92.8% | OVCAR-5 ovarian 110% | OVCAR-4 ovarian 79% | SK-OV-3 ovarian 96.1% | IGROV1 ovarian 79.4% | OVCAR-3 ovarian 99.9% | HS 578T breast 94.9% | NCI/ADR-RES ovarian 87.4% | T-47D breast 47.6% | BT-549 breast 94.4% | MDA-MB-435 melanoma 99.5% | SW-620 colon 99.3% | MCF7 breast 86.3% | HCT-116 colon 77.8% | HCC-2998 colon 99.9% | KM12 colon 97.6%

COc1ccc(C(=O)C(CN(C)C)c2ccc(OC)cc2)cc1 (stereo not given)
active: SR leukemia 0.837% | RPMI-8226 leukemia 1.35% | OVCAR-3 ovarian -4.36% | BT-549 breast 2.74%
inactive: OVCAR-8 ovarian 42.2% | OVCAR-5 ovarian 94.8% | OVCAR-4 ovarian 73.1% | SK-OV-3 ovarian 98.8% | IGROV1 ovarian 86.9% | HS 578T breast 92.2% | NCI/ADR-RES ovarian 67.3% | T-47D breast 56.7% | MDA-MB-435 melanoma 43.8% | SW-620 colon 11.9% | MCF7 breast 18.5% | HCT-116 colon 14.7% | HCC-2998 colon 117% | KM12 colon 78%

O=C(N/N=C\c1cc(Br)ccc1O)c1ccncc1
active: T-47D breast -3.65% | MCF7 breast 2.38%
inactive: SR leukemia 14.2% | RPMI-8226 leukemia 36.9% | OVCAR-8 ovarian 27.5% | OVCAR-5 ovarian 54.8% | OVCAR-4 ovarian 36.8% | SK-OV-3 ovarian 38.3% | IGROV1 ovarian 25.2% | OVCAR-3 ovarian 25.1% | HS 578T breast 76.5% | NCI/ADR-RES ovarian 12.4% | BT-549 breast 45.2% | MDA-MB-435 melanoma 64.1% | SW-620 colon 37.7% | HCT-116 colon 21% | HCC-2998 colon 42.7% | KM12 colon 25.8%

COc1cc(NCC(O)CN(CC(C)C)CC(C)C)c2ncccc2c1 (stereo not given)
inactive: SR leukemia 50.6% | RPMI-8226 leukemia 37.6% | OVCAR-8 ovarian 63.3% | OVCAR-5 ovarian 101% | OVCAR-4 ovarian 19.5% | SK-OV-3 ovarian 87.4% | IGROV1 ovarian 74.3% | OVCAR-3 ovarian 47.4% | HS 578T breast 84.7% | NCI/ADR-RES ovarian 92.4% | BT-549 breast 95.2% | MDA-MB-435 melanoma 107% | SW-620 colon 74.9% | HCT-116 colon 80.2% | HCC-2998 colon 93.6% | KM12 colon 96%
active: T-47D breast 1.96% | MCF7 breast -25.6%

CC(=O)c1ccc(N2C(=O)c3ccc(Oc4ccccc4)cc3C2=O)cc1
inactive: SR leukemia 119% | RPMI-8226 leukemia 101% | OVCAR-8 ovarian 114% | OVCAR-5 ovarian 103% | OVCAR-4 ovarian 108% | SK-OV-3 ovarian 108% | IGROV1 ovarian 108% | OVCAR-3 ovarian 107% | HS 578T breast 115% | NCI/ADR-RES ovarian 105% | T-47D breast 106% | BT-549 breast 98.8% | MDA-MB-435 melanoma 96.3% | SW-620 colon 98.8% | MCF7 breast 101% | HCT-116 colon 104% | HCC-2998 colon 99.4% | KM12 colon 95.6%

O=C(Nc1ccc(Cl)cc1)c1cc(-c2ccc(Cl)cc2)c2sc(=O)[nH]c2n1
active: SR leukemia 2% | RPMI-8226 leukemia -6.18% | OVCAR-8 ovarian 4.75% | SK-OV-3 ovarian -24.3% | OVCAR-3 ovarian 1.82% | HS 578T breast -14.4% | NCI/ADR-RES ovarian 5.64% | T-47D breast -22.8% | BT-549 breast 1.28% | MDA-MB-435 melanoma 7.39% | SW-620 colon 8.1% | MCF7 breast 0.758% | HCT-116 colon 0.269% | KM12 colon 4.21%
inactive: OVCAR-5 ovarian 32% | OVCAR-4 ovarian 13% | IGROV1 ovarian 28.1% | HCC-2998 colon 19.1%

CC(=O)Nc1c(Br)cc2c(c1Br)Cc1cc(Br)ccc1-2
inactive: SR leukemia 54.4% | RPMI-8226 leukemia 83% | OVCAR-8 ovarian 68.7% | OVCAR-5 ovarian 108% | SK-OV-3 ovarian 85.7% | IGROV1 ovarian 45% | OVCAR-3 ovarian 87% | NCI/ADR-RES ovarian 76.1% | T-47D breast 38.9% | BT-549 breast 77.3% | MDA-MB-435 melanoma 69.3% | SW-620 colon 41.7% | MCF7 breast 59.9% | HCT-116 colon 46.6% | HCC-2998 colon 102% | KM12 colon 59.6%
active: OVCAR-4 ovarian 9.85% | HS 578T breast -7.93%

Nc1ccc(C2=NNC(=O)Cc3cc4c(cc32)OCCO4)cc1Cl
active: OVCAR-3 ovarian -14.1% | MDA-MB-435 melanoma -19.2%
inactive: SR leukemia 19.6% | RPMI-8226 leukemia 56.2% | OVCAR-8 ovarian 60.1% | OVCAR-5 ovarian 69.7% | OVCAR-4 ovarian 87.8% | SK-OV-3 ovarian 57.1% | IGROV1 ovarian 40.8% | HS 578T breast 62.2% | NCI/ADR-RES ovarian 12% | T-47D breast 44.2% | BT-549 breast 48.5% | SW-620 colon 18.7% | MCF7 breast 18.8% | HCT-116 colon 20.1% | HCC-2998 colon 61.9% | KM12 colon 16%

CCCCCCCCCCCCCCCC1=NCCN1
active: SR leukemia -44.9% | T-47D breast -15.4% | MDA-MB-435 melanoma 0.615% | SW-620 colon 7.4%
inactive: RPMI-8226 leukemia 40.8% | OVCAR-8 ovarian 84.5% | OVCAR-5 ovarian 69% | OVCAR-4 ovarian 78% | SK-OV-3 ovarian 99.2% | IGROV1 ovarian 42.3% | OVCAR-3 ovarian 77% | HS 578T breast 84.4% | NCI/ADR-RES ovarian 75.4% | BT-549 breast 98% | MCF7 breast 32% | HCT-116 colon 34.6% | HCC-2998 colon 73.8% | KM12 colon 64.1%

CSC1=N/C(=C\c2cccc(OCc3ccc(Cl)cc3)c2)C(=O)N1
inactive: SR leukemia 80.9% | RPMI-8226 leukemia 67.7% | OVCAR-8 ovarian 86.1% | OVCAR-5 ovarian 106% | OVCAR-4 ovarian 56.9% | SK-OV-3 ovarian 98.5% | IGROV1 ovarian 86.7% | OVCAR-3 ovarian 84.2% | HS 578T breast 104% | NCI/ADR-RES ovarian 79% | T-47D breast 59.4% | BT-549 breast 88.1% | MDA-MB-435 melanoma 80.6% | SW-620 colon 88.1% | MCF7 breast 83% | HCT-116 colon 88.8% | HCC-2998 colon 93% | KM12 colon 79.8%

CCOC(=O)c1ccc(NC(=O)CSC(N)=O)cc1
inactive: SR leukemia 96.8% | RPMI-8226 leukemia 87.3% | OVCAR-8 ovarian 100% | OVCAR-5 ovarian 99.1% | OVCAR-4 ovarian 122% | SK-OV-3 ovarian 128% | IGROV1 ovarian 92% | OVCAR-3 ovarian 109% | HS 578T breast 105% | NCI/ADR-RES ovarian 99.3% | T-47D breast 131% | BT-549 breast 93.8% | MDA-MB-435 melanoma 113% | SW-620 colon 103% | MCF7 breast 99.3% | HCT-116 colon 87.9% | HCC-2998 colon 105% | KM12 colon 111%

Cc1cc(-c2ccccc2)on1
inactive: SR leukemia 87.3% | RPMI-8226 leukemia 108% | OVCAR-8 ovarian 106% | OVCAR-5 ovarian 106% | OVCAR-4 ovarian 102% | SK-OV-3 ovarian 93.1% | IGROV1 ovarian 98.1% | OVCAR-3 ovarian 112% | HS 578T breast 104% | NCI/ADR-RES ovarian 105% | T-47D breast 96% | BT-549 breast 119% | MDA-MB-435 melanoma 107% | SW-620 colon 109% | MCF7 breast 106% | HCT-116 colon 101% | HCC-2998 colon 111% | KM12 colon 106%

c1coc(CNc2c3ccccc3nc3ccccc23)c1
inactive: SR leukemia 34% | RPMI-8226 leukemia 56.6% | OVCAR-8 ovarian 47.5% | OVCAR-5 ovarian 76.4% | OVCAR-4 ovarian 56.2% | SK-OV-3 ovarian 70.9% | IGROV1 ovarian 61.8% | OVCAR-3 ovarian 96.9% | HS 578T breast 84% | NCI/ADR-RES ovarian 44.8% | T-47D breast 69.3% | BT-549 breast 97.4% | MDA-MB-435 melanoma 87.6% | SW-620 colon 42.3% | MCF7 breast 21.3% | HCT-116 colon 24.1% | HCC-2998 colon 68.9% | KM12 colon 85.5%
